This note sets out measurements from PubChem BioAssay AID1578 (Sanford-Burnham Center for Chemical Genomics, 2009).

About 3,000 (1%) of roughly 290,000 compounds were called active. For the sample, actives were picked, then their nearest neighbours and some compounds at random. A number with no mark means an inactive call. Rule as the data show it: active = inhibition mostly above about 36% (no sharp cut-off); inactive = mostly below about 34%.

The experiment is described as follows: inhibition of NOD1-driven NF-kB reporter – cell-based, luminescence, uHTS, primary screen (AID 1578).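 Also: HEK-293T reporter cells stimulated with the NOD1 agonist gamma-tri-DAP.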 To be noted: NOD1-driven NF-kB luciferase reporter cells, at 4 µM, hits give high values. Background: In a reporter assay the amount or activity of a reporter protein is the signal.
Take `COc1ccc(OC)c(NC(=O)CNC(=O)Cn2ccc3ccccc3c2=O)c1`: the inhibition was -4%. On to `CCCn1c(/C=C/c2ccccc2)nc2ccccc21`, for which the inhibition was -41.4%. With `CCN(CC)S(=O)(=O)c1cc(NC(=O)CCCOc2ccc(C(C)=O)cc2)ccc1C` the figure was 6.3%; with `COc1cscc1C(N)=O`, 6.7%; with `CCOC(=O)c1cccc(N2C(=O)C3C4C=CC(CC4)C3C2=O)c1` (stereo unspecified), 7.8%. For the molecule `COc1cc(-c2nnc(SCC(=O)N(Cc3ccccc3)C(C)(C)C)o2)cc(OC)c1OC`, the inhibition was 10.5%. For the molecule `O=c1cc(O)n(-c2ccccc2F)c(=S)[nH]1`, the inhibition is 0%. For the molecule `COc1ccc(S(=O)(=O)Nc2cc(Sc3ncn[nH]3)c(O)c3ccccc23)cc1`, the inhibition was 93.1% (active).

As for `CCCCCCc1cc2cc(S(=O)(=O)c3ccc(C)cc3)c(=O)oc2cc1O`, the inhibition was -36.3%. With `CCN(C(=O)/C=C/c1ccc(OC)cc1)C1CCCCC1` the figure was -18.8%; with `CC(C)(C)c1ccc(-c2cn(-c3ccc(Br)cc3)c3[n+]2CCCS3)cc1`, 57.2% (active); with `CC(=O)Nc1nonc1NC(=O)CSc1ccccn1`, 2.6%. With `CCN(C(=O)COC(=O)c1cccnc1Nc1ccccc1F)C1CCS(=O)(=O)C1` (stereo unspecified) the figure was -22.9%; with `O=C1CC(c2ccccc2F)c2cc3c(cc2N1)CCC3` (stereo unspecified), 8.6%. Then `CC1CCc2c(sc(NC(=O)c3ccco3)c2C(=O)O)C1` (stereo unspecified), with 14.4%. Consider `N#CCCN(C(=O)CCl)c1cccc(Cl)c1`, for which the inhibition is 58% (active). With `CCNC(=S)Nc1ccc(N(c2ccccc2)C(C)C)cc1` the figure was -9.8%. Then `COCCOC(=O)C1=C(C)NC(=S)NC1/C=C/c1ccccc1` (stereo unspecified), with -9.4%. Then `CCc1nnc(NC(=O)CCC(=O)N2CCC(Cc3ccccc3)CC2)s1`, with -19.4%; and `O=C1/C(=C\c2ccc3c(c2)OCO3)CCC/C1=C/c1ccc2c(c1)OCO2`, with -48%. In the case of `CCO[C@@H]1OC(C(=O)N2CCN(C)CC2)=C[C@H](c2csc3ccccc23)[C@H]1CCCO`, the inhibition was -18%. Then `Cc1ccc(CNC(=O)Cn2cncn2)cc1`, with 8.6%; and `O=C1NC(=O)/C(=C\c2ccc(O)cc2O)S1`, with -22.3%; and `O=C(Cc1cccs1)NNC(=S)NCc1ccco1`, with -26.1%. Then `CC1CCN(C(=O)c2ccccc2NC(=O)c2cccc(S(=O)(=O)N3CCOCC3)c2)CC1`, with -2.3%. With `Nc1nc(CCl)nc(Nc2ccccc2)n1` the figure was 36.6%. In the case of `COc1ccc(S(=O)(=O)N2CCC(NC(=O)c3cccc(F)c3)CC2)cc1`, the inhibition was -7.7%. Then `Cc1ccc(/C=N/Nc2ccc3ccccc3n2)o1`, with 25.7%; and `C/C(=N\NC(=O)C1(C)CC1(Br)Br)c1cccc(NC(=O)c2ccc(C)o2)c1` (stereo unspecified), with 89.8% (active). Then `O=S(=O)(c1ccc(F)cc1)N1CCN(CC(O)COc2ccccc2F)CC1` (stereo unspecified), with -0.6%. With `O=C(Cc1ccc([N+](=O)[O-])cc1)NCc1ccc2c(c1)OCO2` the figure was -15.5%.

Take `COc1ccc(O)c(-c2[nH]ncc2C(=O)c2ccccc2C)c1`: the inhibition was 26.5%. With `C=CCc1cc(S(=O)(=O)c2ccc(O)c(CC=C)c2)ccc1O` the figure was 47.4% (active); with `Cn1c(-c2ccc(F)cc2)cnc1SCC(=O)N1CCCCC1`, -31.8%; with `CCC(=O)Nc1nc2nc(-c3ccccc3)cc(=O)n2[nH]1`, 0.3%.

For `N#C/C(=C(/O)CCl)c1nc2c(s1)CCc1ccccc1-2`, the inhibition is 78.6% (active).

On to `COC(=O)c1ccccc1NC(=O)Nc1cc(C)ccn1`, for which the inhibition is -16.6%.

Take `C/C(=N/NC(=O)c1ccncc1)c1ccc(NC(=O)c2ccccc2)cc1`: the inhibition was -8.8%. With `O=C(CS(=O)c1ccc(C(F)(F)F)cc1[N+](=O)[O-])Oc1ccc(Cl)cc1` (stereo unspecified) the figure was 15.4%. Then `CCCCCCC1CC(=O)NC(=O)N1` (stereo unspecified), with 45.3% (active). Then `COc1ccc(C(=O)N/C(=C\c2cn(S(=O)(=O)N(C)C)c3ccccc23)C(=O)N2CCOCC2)cc1`, with -6.8%.

For `CCOC(=O)c1ccc(N2C(=O)c3n[nH]c(C)c3C2c2cccnc2)cc1` (stereo unspecified), the inhibition is 9.9%. With `Cc1ccc(C2C(=O)c3ccccc3C2=O)cc1` the figure was -11%; with `Cc1ccc(S(=O)(=O)N2CCCCC2C(=O)N(C)c2ccccc2)cc1` (stereo unspecified), -15.4%; with `COc1ccccc1C(=O)N1CCN(c2cccc(Cl)c2)CC1`, 33.8%. Then `FC(F)(F)COc1nc(N2CCOCC2)nc(N(c2ccccc2)c2ccccc2)n1`, with -30.9%; and `CC(=O)c1c(C)[nH]c(C(=O)Nc2ccc(C)c(S(=O)(=O)N(C)C)c2)c1C`, with -63.3%.

With `COc1ccccc1CNC(=O)C(C)n1nc(C)n2c(cc3occc32)c1=O` (stereo unspecified), the inhibition was -26.7%. For the molecule `COc1c(C)cc(C(=O)C2CCCN(S(=O)(=O)c3c(C)noc3C)C2)cc1C` (stereo unspecified), the inhibition is 48.6% (active). Regarding `CCc1cc(=O)oc2cc(OC(C)=O)cc(OC(C)=O)c12`, the inhibition is 41.8% (active).

Take `CCOc1ccc(-c2ccc(SC)nn2)cc1`: the inhibition was 57.2% (active). For the molecule `CC(=O)c1c(O)c2ccccc2n(C2CCCCC2)c1=O`, the inhibition was 57.4% (active). `COc1ccc(C=O)cc1Cn1ccnc1C`: the inhibition was 62.6% (active). Consider `CCCOc1cccc(C2C(C(=O)c3ccco3)=C(O)C(=O)N2c2nnc(C)s2)c1` (stereo unspecified), for which the inhibition was -7.8%. With `COCCn1c(SCC(=O)Nc2cccc(C(=O)OC)c2)nc2ccccc2c1=O` the figure was 2.6%. Then `CC1CCc2nc(NC(=O)Cc3cccs3)sc2C1` (stereo unspecified), with -17.9%. Then `O=C(NCc1ccco1)c1ccc(Cl)c(S(=O)(=O)Nc2ccccc2)c1`, with -15%; and `Cc1cc(C(=O)NC2CCCc3c2cnn3-c2cccc(C)c2C)no1` (stereo unspecified), with 11.2%. `Cc1cccc(N2C(=O)C3C4C=CC(CC4)C3C2=O)c1` (stereo unspecified): the inhibition is -21.6%. With `COC(=O)c1c(-c2ccccc2)csc1N1C(=O)Nc2ccccc2N1O` the figure was 37.8% (active). Take `CC(C)(C)NC(=O)CN(Cc1ccc2c(c1)OCO2)C(=O)CNC(=O)c1cccs1`: the inhibition is -12.6%.

Broadly, the inhibition is the change of the read-out against control, counted positive when it falls.
